Measurements from the supplement of paper PMC10849652.
The full data set covers some 8,800 targets. This sample favours those with a hit. About 0.5% of all pairs of compound and target were hits. Values without a mark were called inactive.

What was measured:
Assay in all cases: log2 fold change, soluble protein after heating vs DMSO (PISA); higher = thermal stabilisation; K562 lysate, 10 uM; active = over 0.2 and 3.5 SD of the protein, either way, in both replicates (recomputed)
[1] = compound: Cc1nc(Nc2ncc(C(=O)Nc3c(C)cccc3Cl)s2)cc(N2CCN(CCO)CC2)n1 [dasatinib]
Method in brief: (§1)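 K562 pellets were dounce-homogenised in PBS pH 7.4 containing 1 mM MgCl2, and the crude extract, at 1 mg/mL protein, was exposed to 10 μM compound for 30 min. Aliquots were heated for 3 min across 48°C-58°C, pooled, brought to 0.5% NP-40 at 4°C and spun at 21,000xg for 90 min, with the supernatant taken as soluble protein. TMTpro 16plex LC-MS/MS with equalised channel sums quantified that protein. Values are log-two fold changes in thermal stability relative to solvent controls, taken from duplicates.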

[2] = compound: Cn1cc(-c2ccc3c(c2)CCN3C(=O)Cc2cccc(C(F)(F)F)c2)c2c(N)ncnc21
Method in brief: as §1

[3] = compound: Cn1cc(CNCC2CCN(c3ncc(C(=O)NO)cn3)CC2)c2ccccc21 [quisinostat]
Method in brief: as §1

[4] = compound: NC(=O)Nc1cc(-c2cccc(F)c2)sc1C(=O)N[C@H]1CCCNC1
Method in brief: as §1

[5] = compound: NC(=O)c1cnc(N[C@@H]2CCCC[C@@H]2N)nc1Nc1cccc(-n2nccn2)c1
Method in brief: as §1

[6] = compound: Cc1cn(-c2cc(NC(=O)c3ccc(C)c(Nc4nccc(-c5cccnc5)n4)c3)cc(C(F)(F)F)c2)cn1 [nilotinib]
Method in brief: as §1

[7] = compound: Cc1nc(Nc2n[nH]c3c2CN(C(=O)N[C@H](CN(C)C)c2ccccc2)C3(C)C)c2sccc2n1
Method in brief: as §1

[8] = compound: Cc1ncc(-c2ccnc(Nc3ccc(S(C)(=O)=O)cc3)n2)n1C(C)C
Method in brief: as §1

[9] = compound: Cn1cncc1[C@@](N)(c1ccc(Cl)cc1)c1ccc2c(c1)c(-c1cccc(Cl)c1)cc(=O)n2C [tipifarnib]
Method in brief: as §1

[10] = compound: NC1(c2ccc(-c3nc4ccn5c(=O)[nH]nc5c4cc3-c3ccccc3)cc2)CCC1
Method in brief: as §1

Chain of UniProt P42858 (P42858 whole entry, looked up): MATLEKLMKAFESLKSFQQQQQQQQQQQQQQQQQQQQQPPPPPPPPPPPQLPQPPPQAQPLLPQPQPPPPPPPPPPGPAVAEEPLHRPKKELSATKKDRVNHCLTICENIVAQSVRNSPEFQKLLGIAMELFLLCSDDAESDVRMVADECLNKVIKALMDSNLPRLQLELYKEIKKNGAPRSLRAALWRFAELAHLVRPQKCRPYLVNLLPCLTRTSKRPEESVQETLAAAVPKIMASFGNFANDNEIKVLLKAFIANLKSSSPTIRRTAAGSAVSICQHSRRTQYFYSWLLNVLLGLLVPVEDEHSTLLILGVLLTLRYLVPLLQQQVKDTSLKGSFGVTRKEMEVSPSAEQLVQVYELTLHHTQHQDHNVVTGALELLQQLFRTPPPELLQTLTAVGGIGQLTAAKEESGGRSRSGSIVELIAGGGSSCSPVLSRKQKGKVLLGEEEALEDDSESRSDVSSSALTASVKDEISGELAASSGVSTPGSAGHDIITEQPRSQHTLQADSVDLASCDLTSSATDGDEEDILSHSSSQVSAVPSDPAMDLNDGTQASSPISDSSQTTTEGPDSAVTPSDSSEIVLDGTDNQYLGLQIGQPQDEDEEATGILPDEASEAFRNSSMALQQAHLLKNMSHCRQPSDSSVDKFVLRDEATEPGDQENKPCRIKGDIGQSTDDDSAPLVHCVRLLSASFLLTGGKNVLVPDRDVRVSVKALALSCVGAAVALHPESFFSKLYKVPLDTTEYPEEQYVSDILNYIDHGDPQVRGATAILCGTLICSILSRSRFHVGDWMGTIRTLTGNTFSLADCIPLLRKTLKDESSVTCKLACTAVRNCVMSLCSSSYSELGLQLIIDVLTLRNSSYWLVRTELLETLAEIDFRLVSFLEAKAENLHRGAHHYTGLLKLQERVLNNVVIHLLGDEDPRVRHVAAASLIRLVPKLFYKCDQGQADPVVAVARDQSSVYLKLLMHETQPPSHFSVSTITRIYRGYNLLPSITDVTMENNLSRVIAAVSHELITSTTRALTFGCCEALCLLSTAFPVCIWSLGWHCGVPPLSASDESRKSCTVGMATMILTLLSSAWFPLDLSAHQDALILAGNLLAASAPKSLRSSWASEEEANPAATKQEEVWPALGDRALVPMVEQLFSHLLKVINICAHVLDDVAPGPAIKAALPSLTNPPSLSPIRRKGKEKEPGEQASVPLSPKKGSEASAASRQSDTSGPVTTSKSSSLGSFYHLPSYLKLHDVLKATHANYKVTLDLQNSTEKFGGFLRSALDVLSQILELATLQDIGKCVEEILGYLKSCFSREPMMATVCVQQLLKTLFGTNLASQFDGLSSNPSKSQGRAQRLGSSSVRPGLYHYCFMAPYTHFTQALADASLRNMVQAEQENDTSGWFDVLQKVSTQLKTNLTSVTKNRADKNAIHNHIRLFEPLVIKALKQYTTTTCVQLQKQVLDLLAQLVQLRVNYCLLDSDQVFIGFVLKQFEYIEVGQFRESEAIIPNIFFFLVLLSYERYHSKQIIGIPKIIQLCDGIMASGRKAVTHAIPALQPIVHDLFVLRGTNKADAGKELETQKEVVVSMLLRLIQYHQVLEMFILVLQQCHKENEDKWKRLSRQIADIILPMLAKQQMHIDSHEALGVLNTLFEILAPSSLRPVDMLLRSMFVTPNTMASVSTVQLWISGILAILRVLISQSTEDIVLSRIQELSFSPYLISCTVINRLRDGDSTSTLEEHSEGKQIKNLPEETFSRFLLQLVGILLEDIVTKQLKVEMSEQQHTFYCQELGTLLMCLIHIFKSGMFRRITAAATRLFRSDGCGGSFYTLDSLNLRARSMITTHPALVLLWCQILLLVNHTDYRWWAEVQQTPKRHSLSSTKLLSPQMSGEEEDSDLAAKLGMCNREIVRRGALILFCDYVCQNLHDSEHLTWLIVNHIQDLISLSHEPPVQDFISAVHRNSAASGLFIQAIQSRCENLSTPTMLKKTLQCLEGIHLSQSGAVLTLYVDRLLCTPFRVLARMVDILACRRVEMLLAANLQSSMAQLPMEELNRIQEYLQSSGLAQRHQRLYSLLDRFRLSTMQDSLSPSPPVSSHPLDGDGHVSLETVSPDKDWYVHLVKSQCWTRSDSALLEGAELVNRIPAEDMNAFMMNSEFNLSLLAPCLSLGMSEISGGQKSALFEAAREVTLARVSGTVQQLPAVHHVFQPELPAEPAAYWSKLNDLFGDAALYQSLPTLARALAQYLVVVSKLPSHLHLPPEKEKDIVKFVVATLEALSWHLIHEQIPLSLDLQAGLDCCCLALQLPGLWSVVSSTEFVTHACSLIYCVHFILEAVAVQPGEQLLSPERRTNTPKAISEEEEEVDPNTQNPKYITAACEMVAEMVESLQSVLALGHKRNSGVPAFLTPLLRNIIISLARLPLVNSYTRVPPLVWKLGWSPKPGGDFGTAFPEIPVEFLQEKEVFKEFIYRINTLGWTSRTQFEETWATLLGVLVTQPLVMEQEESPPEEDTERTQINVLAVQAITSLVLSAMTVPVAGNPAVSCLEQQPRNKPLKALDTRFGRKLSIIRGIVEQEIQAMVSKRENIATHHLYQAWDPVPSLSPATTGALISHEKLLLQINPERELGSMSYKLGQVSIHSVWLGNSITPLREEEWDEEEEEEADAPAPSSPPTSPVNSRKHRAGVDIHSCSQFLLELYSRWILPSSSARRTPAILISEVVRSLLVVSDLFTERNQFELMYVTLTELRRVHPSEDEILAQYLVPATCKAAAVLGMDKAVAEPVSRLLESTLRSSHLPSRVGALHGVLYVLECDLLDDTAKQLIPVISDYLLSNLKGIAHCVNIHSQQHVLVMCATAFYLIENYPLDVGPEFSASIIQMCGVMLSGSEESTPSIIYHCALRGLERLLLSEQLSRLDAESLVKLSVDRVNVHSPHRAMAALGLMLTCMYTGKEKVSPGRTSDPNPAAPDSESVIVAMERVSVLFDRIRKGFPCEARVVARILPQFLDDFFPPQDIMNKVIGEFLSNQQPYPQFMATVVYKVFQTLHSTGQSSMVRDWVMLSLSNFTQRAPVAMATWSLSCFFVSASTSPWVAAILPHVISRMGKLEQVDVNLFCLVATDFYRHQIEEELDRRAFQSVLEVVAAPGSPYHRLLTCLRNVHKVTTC
Chain of UniProt Q8IWB1 (Q8IWB1 whole entry, looked up): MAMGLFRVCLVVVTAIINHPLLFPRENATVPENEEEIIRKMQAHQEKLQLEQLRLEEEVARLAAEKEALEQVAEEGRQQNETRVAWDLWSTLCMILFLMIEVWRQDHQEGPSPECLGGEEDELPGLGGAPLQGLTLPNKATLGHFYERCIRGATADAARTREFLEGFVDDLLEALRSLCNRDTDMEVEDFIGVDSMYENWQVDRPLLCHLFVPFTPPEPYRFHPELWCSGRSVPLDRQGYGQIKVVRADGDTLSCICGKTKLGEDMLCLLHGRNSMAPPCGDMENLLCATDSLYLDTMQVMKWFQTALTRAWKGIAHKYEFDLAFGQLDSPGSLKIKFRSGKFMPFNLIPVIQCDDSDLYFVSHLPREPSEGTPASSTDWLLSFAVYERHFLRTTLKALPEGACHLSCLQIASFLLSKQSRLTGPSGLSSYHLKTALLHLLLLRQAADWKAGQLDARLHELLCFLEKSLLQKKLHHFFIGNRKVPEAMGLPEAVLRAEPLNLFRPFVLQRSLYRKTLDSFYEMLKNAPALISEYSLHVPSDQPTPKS
Chain of UniProt Q9Y573 (Q9Y573 whole entry, looked up): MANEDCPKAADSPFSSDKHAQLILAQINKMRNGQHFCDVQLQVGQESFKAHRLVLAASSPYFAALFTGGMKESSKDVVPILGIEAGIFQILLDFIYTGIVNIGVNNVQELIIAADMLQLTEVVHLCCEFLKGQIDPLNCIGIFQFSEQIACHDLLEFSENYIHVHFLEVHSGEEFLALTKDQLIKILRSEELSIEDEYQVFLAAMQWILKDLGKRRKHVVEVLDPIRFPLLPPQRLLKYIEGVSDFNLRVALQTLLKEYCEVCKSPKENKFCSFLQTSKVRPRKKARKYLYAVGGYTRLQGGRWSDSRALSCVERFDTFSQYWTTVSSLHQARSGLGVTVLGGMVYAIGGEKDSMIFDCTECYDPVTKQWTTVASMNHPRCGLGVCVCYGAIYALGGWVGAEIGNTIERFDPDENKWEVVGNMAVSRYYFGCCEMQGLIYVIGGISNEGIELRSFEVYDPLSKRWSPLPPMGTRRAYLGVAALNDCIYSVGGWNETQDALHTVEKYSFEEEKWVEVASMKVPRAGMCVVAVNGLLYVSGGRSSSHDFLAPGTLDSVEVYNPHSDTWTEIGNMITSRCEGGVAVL
Chain of UniProt P49448 (P49448 whole entry, looked up): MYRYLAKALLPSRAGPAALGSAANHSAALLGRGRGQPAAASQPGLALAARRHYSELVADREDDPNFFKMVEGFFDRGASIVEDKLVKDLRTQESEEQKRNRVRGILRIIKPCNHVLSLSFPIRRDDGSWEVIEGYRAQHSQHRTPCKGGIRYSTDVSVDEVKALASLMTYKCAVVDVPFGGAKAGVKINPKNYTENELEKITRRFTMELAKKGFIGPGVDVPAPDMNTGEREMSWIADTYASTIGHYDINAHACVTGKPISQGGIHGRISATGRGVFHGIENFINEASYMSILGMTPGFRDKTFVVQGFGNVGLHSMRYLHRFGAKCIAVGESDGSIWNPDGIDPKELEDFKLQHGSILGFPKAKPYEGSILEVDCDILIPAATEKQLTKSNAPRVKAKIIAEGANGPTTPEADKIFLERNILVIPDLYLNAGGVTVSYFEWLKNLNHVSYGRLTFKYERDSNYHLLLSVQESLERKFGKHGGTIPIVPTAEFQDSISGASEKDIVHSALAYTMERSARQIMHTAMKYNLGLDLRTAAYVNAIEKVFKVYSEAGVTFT
Chain of UniProt P02724 (P02724 whole entry, looked up): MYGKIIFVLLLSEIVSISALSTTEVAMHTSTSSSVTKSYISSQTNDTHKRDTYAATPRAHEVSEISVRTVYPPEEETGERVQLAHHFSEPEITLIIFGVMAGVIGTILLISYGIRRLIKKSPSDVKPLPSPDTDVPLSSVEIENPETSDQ

Target	log2 fold change [1]	log2 fold change [2]	log2 fold change [3]	log2 fold change [4]	log2 fold change [5]	log2 fold change [6]	log2 fold change [7]	log2 fold change [8]	log2 fold change [9]	log2 fold change [10]
HNRNPM (UniProt M0QZM1)	-0.022	-0.163	0	-0.012	–	–	–	–	–	–
HYDIN (UniProt Q4G0P3)	-0.034	0.219	–	–	-0.282	–	–	–	–	–
HECW2 (UniProt Q9P2P5)	-0.031	-0.103	-0.513 (active)	-0.035	–	-0.147	0.021	-0.092	-0.041	0.126
H3-3A (UniProt P84243)	–	–	0.014	0.032	0	–	–	–	–	-0.093
IL18R1 (UniProt Q13478)	0.181	0.004	0.067	0.155	-0.055	0.02	0.136	-0.108	0.118	0.211
ISL2 (UniProt Q96A47)	0.015	0.053	0.055	-0.092	–	–	–	–	–	0.014
GPLD1 (UniProt P80108)	-0.255	0	0.108	0.153	–	–	–	–	–	–
ICAM2 (UniProt P13598)	0.013	-0.035	0.007	-0.018	-0.004	0.081	-0.077	0.012	-0.016	0.018
ITPR2 (UniProt Q14571)	0.019	-0.078	–	–	0.277	-0.008	-0.081	0.048	0.003	-0.12
HNRNPUL1 (UniProt Q9BUJ2)	-0.012	0.01	0.015	0.045	-0.003	-0.291 (active)	0.018	0.006	0.019	-0.009
HK1 isoform 2 (UniProt P19367)	-0.026	-0.008	-0.013	0.008	-0.005	0.011	0	-0.005	0.007	0
HNRNPD (UniProt D6RF44)	–	–	-0.061	-0.353	–	-0.03	0.11	0.103	0.12	–
ITPRIP (UniProt Q8IWB1)	-0.017	0.005	–	–	–	–	–	–	–	0.06
GTPBP6 (UniProt O43824)	-0.025	0.136	–	–	–	–	–	–	–	–
HK2 (UniProt P52789)	-0.052	0.033	-0.079	0.048	0.035	0.065	-0.003	0	-0.01	-0.031
HNRNPL, A0A3B3ITJ4	–	–	–	–	0.019	–	–	–	–	–
KDM6A (UniProt O15550)	0.041	0.015	-0.062	0.002	-0.017	0.009	0.033	-0.009	-0.031	0.009
IPP (UniProt Q9Y573)	-0.244	0.03	–	–	-0.097	–	–	–	–	0.093

Target	log2 fold change [1]	log2 fold change [2]	log2 fold change [3]	log2 fold change [4]	log2 fold change [5]	log2 fold change [6]	log2 fold change [7]	log2 fold change [8]	log2 fold change [9]	log2 fold change [10]
HMGN5 (UniProt Q5JSK9)	–	–	–	–	-0.035	-0.074	0.062	-0.036	0.076	–
GMDS (UniProt O60547)	-0.043	-0.013	-0.041	0.038	-0.005	-0.023	0.05	-0.03	0.029	-0.029
HDAC3 (UniProt E7ESJ6)	–	–	–	–	0.058	–	–	–	–	–
HTT (UniProt P42858)	0.001	0.072	-0.081	0.041	–	-0.106	0.003	0.072	-0.072	0.005
ITM2B (UniProt Q9Y287)	0.023	-0.031	0.015	0.018	–	0.012	-0.028	-0.002	-0.012	-0.024
JAK3 (UniProt P52333)	–	–	0.131	0.008	-0.056	–	–	–	–	–
GSTM2 (UniProt P28161)	0.027	-0.005	–	–	-0.052	0.124	-0.007	0.007	0.064	-0.019
HOMER3 (UniProt Q9NSC5)	–	–	-0.147	0.019	-0.023	–	–	–	–	–
GLUD2 (UniProt P49448)	0.013	-0.017	0.039	0.015	0.012	0.053	-0.067	-0.003	0.047	-0.004
GPA33 (UniProt Q99795)	-0.077	-0.09	–	–	-0.045	-0.085	-0.093	-0.023	0.022	0.047
GTF2H1 (UniProt P32780)	-0.012	0.043	-0.064	0.06	0.037	0.009	0.013	-0.04	0.084	-0.036
ITGB1BP2 (UniProt Q9UKP3)	-0.104	0.249	–	–	–	–	–	–	–	–
HNRNPUL1 (UniProt M0R247)	–	–	–	–	–	–	–	–	–	-0.063
IGF2BP2 isoform 6 (UniProt Q9Y6M1)	–	–	–	–	0.079	–	–	–	–	–
GYPA (UniProt P02724)	0.097	0.045	-0.062	0.026	-0.047	–	–	–	–	-0.024
GTF3C3 (UniProt Q9Y5Q9)	0.008	0.009	-0.134	0.031	0.009	0.035	0.052	-0.026	-0.057	-0.084
KDM5B isoform 2 (UniProt Q9UGL1)	0.021	-0.049	-0.117	-0.085	0.034	–	–	–	–	-0.049
